# Source: PubChem BioAssay AID588473 (Sanford-Burnham Center for Chemical Genomics, 2011)
# The whole screen tested about 350,000 compounds, of which about 1,600 (0.46%) were called active. The sample holds actives, similar compounds and a random draw of the others, so the mix is not that of the screen.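 The calls were made as follows: active = activation of at least 50%, plus an integration ratio under a set limit after plate pattern correction; inactive = the rest.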
# System: CRF-binding protein / CRF receptor 2 complex (human)
# Test: agonists of CRF-BP/CRF-R2 complex, primary screen, cell-based, HEK293, calcium dye fluorescence, uHTS (AID 588473);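 also: plate controls were neutral control wells without compound for no effect and CRF at EC100 for full effect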
# Conditions: calcium dye fluorescence (FLIPR), at 13.2 µM, hits give high values
row,Compound,activation
1,COc1cccc(N2C(=O)NC(=O)/C(=C\c3cn(C)c4ccccc34)C2=O)c1,113% (active)
2,Cn1c(O)c(C=NCCCC(=O)O)c(=O)n(C)c1=O,3.61% (inactive)
3,COc1cccc(N2C(=O)NC(=O)/C(=C\c3ccc([N+](=O)[O-])s3)C2=O)c1,4.02% (inactive)
4,COc1ccc(C2NCc3ccc4c(c3-n3cccc32)OCO4)cc1OC (stereo not given),-1.07% (inactive)
5,COC(=O)N(c1ccc(OC)cc1)P1(=S)OCCC(C)O1 (stereo not given),-2.1% (inactive)
6,CCOP(=S)(OCC)C(O)CCCCCn1c(=O)c(F)cn(C2CCCO2)c1=O (stereo not given),-3.57% (inactive)
7,CCCCC(=O)N/N=C/c1c(O)n(CC)c(=S)n(CC)c1=O,89% (active)
8,COC(=O)C1=C(c2ccc(C(C)=O)cc2)C[C@@H]2CC[C@H]1N2C(=O)NCCNC(C)=O,-2% [percent of saturating CRF peptide response] (inactive)
9,O=C(c1cc(S(=O)(=O)N2CCOCC2)ccc1F)N1CCC2(CC1)OCCO2,2.62% (inactive)
10,CN1CCN(Cc2ccc(OC(F)(F)F)cc2)CC1,-0.02% (inactive)
11,CCCCC(=O)N/N=C/c1c(O)n(CCC2=CCCCC2)c(=O)[nH]c1=O,0.08% (inactive)
12,Cc1nc2ccccn2c1P(=S)(N1CCCCC1)N1CCCCC1,63.2% (active)
13,COc1ccc(N2C(=O)/C(=C/c3ccco3)C(=O)NC2=S)cc1,4.87% (inactive)
14,c1ccc(C(CN2CCCCC2)c2ccccc2)cc1,-0.78% [percent of saturating CRF peptide response] (inactive)
15,CCCCCn1c(=O)c(C(=O)NCc2ccccc2)c(O)c2ccccc21,4.58% (inactive)
